The source of these data is PubChem BioAssay (NCI).

The panel holds about 83,000 compounds, 20% with a hit somewhere; the sample as a whole holds those more often.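 Step 1: grow cells in 96-well plates. Step 2: add test compound at a single concentration. Step 3: incubate 48 h. Step 4: record percent growth.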 The source made the active and inactive calls. How the source made its calls: active means growth percent below 10; inactive means the rest.

One experiment has as its system RXF 393 renal. Nature of the experiment: NCI-60 one-dose screen, 48 h (100 = growth as untreated, 0 = no growth, -100 = all killed). To be noted: 10 µM unless noted.
On to `C=C(C)[C@@H]1CC[C@]2(CNCCO)CC[C@]3(C)[C@H](CC[C@@H]4[C@@]5(C)CCC(N)[C@@](C)(CO)[C@@H]5CC[C@]43C)[C@@H]12` (stereo partly drawn), for which the growth is 30.2% (inactive).

For `O=S(=O)(NCCNc1cc(-c2c(-c3cccc(O)c3)nc3sccn23)ccn1)c1ccc(Cl)cc1`, the growth is 71.7% (inactive).

Take `CC(C)(C)Nc1c(-c2c3ccccc3cc3ccccc23)nc2ccccn12`: the growth is 82.4% (inactive).

Take `CN(C)CCOC(=O)Nc1ccc(Cl)cc1`: the growth was 118% (inactive).

`CCOc1ccc(-c2nc3ccc(-c4nc5ccc(N6CCN(C)CC6)cc5[nH]4)cc3[nH]2)cc1OCC`: the growth was -37.8% (active).

Consider `N[C@H]1CCC[C@@H]1NCCCCN1C(=O)c2cccc3cccc(c23)C1=O`, for which the growth is 63.9% (inactive).

Consider `COc1ccc(/C=C(\C#N)n2nnc3cc(F)c(F)cc32)c(OC)c1OC`, for which the growth was 41.1% (inactive).

In the case of `COc1cc2ccccc2cc1C(=O)NC(=S)Nc1ccc(-c2nc3ccccc3[nH]2)cc1`, the growth is 86.2% (inactive).

For the compound `Cc1ccc(/C=C(\C#N)n2nnc3cc(Cl)c(Cl)cc32)cc1`, the growth is -33.5% (active).

For `CC(C)(O)c1cccc(F)c1`, the growth is 107% (inactive).

As to `O=C1Nc2ccc(Cl)cc2/C1=N/N=C/c1c[nH]c2ccccc12`, the growth is 62.7% (inactive).

For the compound `N#Cc1c(-c2ccccc2)nc(SCC2CO2)nc1N1CCOCC1` (stereo not drawn), the growth is 31.5% (inactive).

For the compound `COc1cc2c(cc1OC)-c1ccc3cc4c(cc3c1N(CCCN(C)C)C2)OCO4`, the growth was 35.1% (inactive).

Turning to `C=C1C(=O)O[C@H]2[C@H]1CC/C(Cn1cc(CNCCc3c[nH]c4ccc(Cl)cc34)nn1)=C\CC[C@@]1(C)O[C@@H]21`, the growth was 16% (inactive).

Consider `C#CC[C@H](N)C(=O)O`, for which the growth was 114% [20 µM] (inactive).

`O=C(Oc1ccc([N+](=O)[O-])cc1)c1ccc(CBr)cc1`: the growth was 114% (inactive).

As to `OC(CBr)c1ccnc2ccccc12` (stereo not drawn), the growth is 107% (inactive).

In the case of `CCCNCC(=O)Nc1ccc(C(=O)OC(C)(C)CC)cc1`, the growth was 116% (inactive).

In the case of `CC(=O)c1cc2c(o1)C(=O)c1ccccc1C2=O`, the growth is -93.8% (active).

On to `CS(=O)(=O)c1ccc(-c2[nH]c3ccc(F)cc3c2/C=N/NC(N)=S)cc1`, for which the growth was 1.16% (active).

Turning to `CC(C)c1ccc(C(=O)OC(=O)c2ccc(C(C)C)cc2)cc1`, the growth was 98.5% (inactive).

As to `N=C(N)c1ccc(-c2ccc(-c3ccc(Cl)c(Cl)c3)o2)nc1`, the growth was 86% (inactive).

For the compound `N#C/C=C(\c1ccc([N+](=O)[O-])cc1)n1nnc2cc(Cl)c(Cl)cc21`, the growth was 0.579% (active).

Turning to `CS(=O)(=O)c1ccc(-c2nc3cc(Cl)ccc3n2CC(=O)NO)cc1`, the growth was 94.9% (inactive).

For the compound `CC(=O)Nc1cccc(C2=CC(c3ccc(C)cc3)n3ncnc3N2)c1` (stereo not drawn), the growth was 96.4% (inactive).

In the case of `CCn1c(Sc2nnc(NC(=O)CCN3CCCC3)s2)nc2c1c(=O)n(C)c(=O)n2C`, the growth was 110% (inactive).

Regarding `N#Cc1c(NC(=O)c2cccc(C(F)(F)F)c2)sc2c1CCC(=O)C2`, the growth is -23.5% (active).

With `CC(C)(C)c1ccc(C(=O)Nc2sc3c(c2C(N)=O)CCC(=O)C3)cc1`, the growth is -22.4% (active).

For `CCOC(=O)c1c(C)nc2c(c1N)/C(=C/c1cc(OC)c(OC)c(OC)c1)C(=O)N2c1ccc(OC)cc1`, the growth was 87.2% (inactive).

Consider `Nc1nc(Nc2ccc(Cl)cc2)nn1S(=O)(=O)c1ccc(-c2ccc(F)cc2)cc1`, for which the growth is 92.3% (inactive).

`CCNCCNc1cc(-c2ccc(C(F)(F)F)cc2)c(C#N)c2nc3cc(Cl)c(Cl)cc3n12`: the growth was -96.3% (active).

Take `C=CCN1C(=O)[C@]2(SC1=S)[C@H](c1cccc(Cl)c1)CN(C)[C@]21C(=O)NC2C=CC(Cl)=C[C@H]21` (stereo partly drawn): the growth was 35.4% (inactive).

On to `O=C(/C=C/C12c3ccccc3C(c3ccccc31)C1C(=O)N(c3ccccc3)C(=O)C12)c1ccccc1` (stereo not drawn), for which the growth was -72.8% (active).

Consider `O=S(=O)(Nc1ccsc1-c1nc(-c2ccccc2)no1)c1cc(Cl)cc(Cl)c1`, for which the growth was 101% (inactive).

Regarding `CNC1(C#N)CCN(Cc2ccccc2)CC1`, the growth was 99.1% (inactive).

As to `COc1cc2cc(Oc3ccc(NC(=O)Nc4cc(C(F)(F)F)cc(C(F)(F)F)c4)cc3)c(C)nc2cc1OCCN1CCCCC1`, the growth was 31.8% (inactive).

In the case of `CC(C)n1nc(C#Cc2cccc3cc(-c4cccc(C(F)(F)F)c4)ncc23)c2c(N)ncnc21`, the growth was 81.7% (inactive).

`N[C@@H]1CCC[C@H]1NCCCCN1C(=O)c2cccc3cccc(c23)C1=O`: the growth was 72.8% (inactive).

On to `CCN(CC)CCOC(=O)N1c2ccccc2Sc2ccccc21`, for which the growth is 98.3% (inactive).

For a further experiment, the system named is SF-268 CNS. The experiment is described as above. To be noted: 10 µM unless noted.
In the case of `C=C(C)[C@@H]1CC[C@]2(CNCCO)CC[C@]3(C)[C@H](CC[C@@H]4[C@@]5(C)CCC(N)[C@@](C)(CO)[C@@H]5CC[C@]43C)[C@@H]12` (stereo partly drawn), the growth is 10.1% (inactive).

On to `O=S(=O)(NCCNc1cc(-c2c(-c3cccc(O)c3)nc3sccn23)ccn1)c1ccc(Cl)cc1`, for which the growth was 47.9% (inactive).

On to `CC(C)(C)Nc1c(-c2c3ccccc3cc3ccccc23)nc2ccccn12`, for which the growth was 82.9% (inactive).

For the compound `CN(C)CCOC(=O)Nc1ccc(Cl)cc1`, the growth is 105% (inactive).

For `CCOc1ccc(-c2nc3ccc(-c4nc5ccc(N6CCN(C)CC6)cc5[nH]4)cc3[nH]2)cc1OCC`, the growth is 19.3% (inactive).

With `N[C@H]1CCC[C@@H]1NCCCCN1C(=O)c2cccc3cccc(c23)C1=O`, the growth is 48.1% (inactive).

For the compound `COc1ccc(/C=C(\C#N)n2nnc3cc(F)c(F)cc32)c(OC)c1OC`, the growth was 83.5% (inactive).

Regarding `COc1cc2ccccc2cc1C(=O)NC(=S)Nc1ccc(-c2nc3ccccc3[nH]2)cc1`, the growth is 62% (inactive).

On to `Cc1ccc(/C=C(\C#N)n2nnc3cc(Cl)c(Cl)cc32)cc1`, for which the growth was 12% (inactive).

Consider `CC(C)(O)c1cccc(F)c1`, for which the growth is 106% (inactive).

In the case of `O=C1Nc2ccc(Cl)cc2/C1=N/N=C/c1c[nH]c2ccccc12`, the growth was 76.2% (inactive).

Take `N#Cc1c(-c2ccccc2)nc(SCC2CO2)nc1N1CCOCC1` (stereo not drawn): the growth was 69.7% (inactive).

With `COc1cc2c(cc1OC)-c1ccc3cc4c(cc3c1N(CCCN(C)C)C2)OCO4`, the growth is 34% (inactive).

Regarding `C=C1C(=O)O[C@H]2[C@H]1CC/C(Cn1cc(CNCCc3c[nH]c4ccc(Cl)cc34)nn1)=C\CC[C@@]1(C)O[C@@H]21`, the growth was 77.9% (inactive).

Turning to `C#CC[C@H](N)C(=O)O`, the growth was 99.8% [20 µM] (inactive).

As for `O=C(Oc1ccc([N+](=O)[O-])cc1)c1ccc(CBr)cc1`, the growth is 100% (inactive).

With `OC(CBr)c1ccnc2ccccc12` (stereo not drawn), the growth was 100% (inactive).

Turning to `CCCNCC(=O)Nc1ccc(C(=O)OC(C)(C)CC)cc1`, the growth was 99% (inactive).

`CC(=O)c1cc2c(o1)C(=O)c1ccccc1C2=O`: the growth was -62.6% (active).

For `CS(=O)(=O)c1ccc(-c2[nH]c3ccc(F)cc3c2/C=N/NC(N)=S)cc1`, the growth was 39.8% (inactive).

Consider `CC(C)c1ccc(C(=O)OC(=O)c2ccc(C(C)C)cc2)cc1`, for which the growth was 103% (inactive).

On to `N=C(N)c1ccc(-c2ccc(-c3ccc(Cl)c(Cl)c3)o2)nc1`, for which the growth is 98.5% (inactive).

On to `N#C/C=C(\c1ccc([N+](=O)[O-])cc1)n1nnc2cc(Cl)c(Cl)cc21`, for which the growth was 20.3% (inactive).

As for `CS(=O)(=O)c1ccc(-c2nc3cc(Cl)ccc3n2CC(=O)NO)cc1`, the growth is 89.2% (inactive).

As for `CC(=O)Nc1cccc(C2=CC(c3ccc(C)cc3)n3ncnc3N2)c1` (stereo not drawn), the growth is 94% (inactive).

Take `CCn1c(Sc2nnc(NC(=O)CCN3CCCC3)s2)nc2c1c(=O)n(C)c(=O)n2C`: the growth was 102% (inactive).

For the compound `N#Cc1c(NC(=O)c2cccc(C(F)(F)F)c2)sc2c1CCC(=O)C2`, the growth is 1.68% (active).

`CC(C)(C)c1ccc(C(=O)Nc2sc3c(c2C(N)=O)CCC(=O)C3)cc1`: the growth is -2.29% (active).

Regarding `CCOC(=O)c1c(C)nc2c(c1N)/C(=C/c1cc(OC)c(OC)c(OC)c1)C(=O)N2c1ccc(OC)cc1`, the growth is 45.9% (inactive).

As to `Nc1nc(Nc2ccc(Cl)cc2)nn1S(=O)(=O)c1ccc(-c2ccc(F)cc2)cc1`, the growth was 76.3% (inactive).

Regarding `CCNCCNc1cc(-c2ccc(C(F)(F)F)cc2)c(C#N)c2nc3cc(Cl)c(Cl)cc3n12`, the growth was -76.3% (active).

For the compound `C=CCN1C(=O)[C@]2(SC1=S)[C@H](c1cccc(Cl)c1)CN(C)[C@]21C(=O)NC2C=CC(Cl)=C[C@H]21` (stereo partly drawn), the growth was 52.9% (inactive).

As for `O=C(/C=C/C12c3ccccc3C(c3ccccc31)C1C(=O)N(c3ccccc3)C(=O)C12)c1ccccc1` (stereo not drawn), the growth is 35.9% (inactive).

On to `O=S(=O)(Nc1ccsc1-c1nc(-c2ccccc2)no1)c1cc(Cl)cc(Cl)c1`, for which the growth is 92.8% (inactive).

`CNC1(C#N)CCN(Cc2ccccc2)CC1`: the growth is 100% (inactive).

Consider `COc1cc2cc(Oc3ccc(NC(=O)Nc4cc(C(F)(F)F)cc(C(F)(F)F)c4)cc3)c(C)nc2cc1OCCN1CCCCC1`, for which the growth is -49.3% (active).

In the case of `CC(C)n1nc(C#Cc2cccc3cc(-c4cccc(C(F)(F)F)c4)ncc23)c2c(N)ncnc21`, the growth is 76% (inactive).

With `N[C@@H]1CCC[C@H]1NCCCCN1C(=O)c2cccc3cccc(c23)C1=O`, the growth is 52.6% (inactive).

For the compound `CCN(CC)CCOC(=O)N1c2ccccc2Sc2ccccc21`, the growth is 102% (inactive).
